Screening data: PubChem BioAssay, National Center for Advancing Translational Sciences (NCATS)
Hits are enriched below; roughly 18% of the tested compounds scored in any of these assays.
PLK1 PBD block – inhibitors of human PLK1 polo-box domain binding; Plk1 PBD binding of FITC phosphopeptide, fluorescence polarization; Potency, µM, inactives show max response, negative = inhibition, usual class: inhibitors; 360,000 tested, 2.8% active; note: series mostly up to about 57 µM; nearly all actives have a fitted effect of over 65% in size
TDP1 block – inhibitors of human tyrosyl-DNA phosphodiesterase TDP1. Q9NUW8. Potency, µM (top dose mostly 130 µM), without a hit: at the highest dose activity change, negative = inhibition, actives largely listed as inhibitors. AID 485290. 350,000 tested, 0.28% active. recombinant TDP1, AlphaScreen DNA substrate cleavage; note: nearly all actives have a fitted effect of over 40% in size
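Recombinant human Tdp1 (E. coli-expressed, 1 nM final) preincubated with compounds 15 min at room temperature, then 5'-biotin/3'-phosphotyrosine-FITC DNA substrate (15 nM final) added for 5 min. AlphaScreen beads (10 ug/ml final) added 10 min; cleavage lowers signal.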
TDP1 cell CPT – DT40-hTDP1 cell growth loss with CPT | chicken DT40 Tdp1-/-;hTDP1 cells + 20 nM CPT, ATP luminescence, 48 h | AID 686979 | Potency, µM (highest dose often 46.2 µM), without a hit: top-dose activity change, negative = growth inhibition, actives largely listed as inhibitors | 420,000 tested, 12% active; note: nearly all actives have a fitted effect of over 55% in size
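Chicken DT40 Tdp1-/- cells complemented with human TDP1, 400 cells/well, exposed to compounds plus 20 nM camptothecin for at least 48 h at 37 C; viability read as ATP content by CellTiter-Glo luminescence.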
VDR inhibitor – blocks the human vitamin D receptor. P11473. VDR-SRC2-3 peptide fluorescence polarization, 2 h. Potency, µM, without a hit: max response, negative = inhibition, hits mostly inhibitors. 400,000 tested, 0.93% active. AID 504847
Target sequence (P11473 whole entry, looked up): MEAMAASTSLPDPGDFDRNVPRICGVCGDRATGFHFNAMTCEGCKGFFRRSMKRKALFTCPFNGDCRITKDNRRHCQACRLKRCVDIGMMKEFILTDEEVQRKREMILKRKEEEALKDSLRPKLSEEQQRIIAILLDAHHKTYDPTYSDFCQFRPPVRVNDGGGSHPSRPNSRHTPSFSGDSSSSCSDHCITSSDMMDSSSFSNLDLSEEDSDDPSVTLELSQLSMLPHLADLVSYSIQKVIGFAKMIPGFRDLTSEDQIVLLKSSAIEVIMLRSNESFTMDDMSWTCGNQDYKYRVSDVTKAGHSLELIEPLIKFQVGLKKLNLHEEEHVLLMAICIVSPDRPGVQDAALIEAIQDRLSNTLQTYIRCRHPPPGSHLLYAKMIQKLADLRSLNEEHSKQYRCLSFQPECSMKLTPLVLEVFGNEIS
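Two reagent solutions held at 4 deg C in the dark were dispensed, compounds pinned at 23 nl, and the mixture incubated 2 h at room temperature. Read-out: fluorescence polarization of VDR–SRC2-3 peptide binding.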
KAT2A inh – GCN5L2 (KAT2A) acetyltransferase inhibition. GCN5L2 HAT assay, ThioGlo1 CoA-SH fluorescence. Potency, µM (titrated, usually from 58.9 µM), inactives show top-dose activity change, negative = inhibition, actives largely listed as inhibitors. 390,000 tested, 0.21% active. Q92830. AID 504327
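GCN5L2 (20nM final) in 50mM HEPES, 0.1mM EDTA pH 7.5, 0.01% Tween-20 was preincubated 15 min at room temperature with compound, then given ThioGlo1 (50uM), H3(1-25) peptide (75uM) and acetyl-CoA (70uM); CoA-thiol fluorescence (Ex340/Em540) was read at 0 and 20 min.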
DT40 TDP1 no CPT – qHTS for Inhibitors of human tyrosyl-DNA phosphodiesterase 1 (TDP1): qHTS in cells in absence of CPT; DT40 Tdp1-/- hTDP1 cells, no CPT, ATP luminescence, 48 h; 420,000 tested, 15% active; Potency, µM (series often up to 46.2 µM), without a hit: at the highest dose activity change, negative = growth inhibition, most hits filed as inhibitors; note: nearly all actives have a fitted effect of over 55% in size
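DT40 Tdp1-/-;hTDP1 cells, no CPT (DMSO vehicle only), 400 cells/well; compounds pin-transferred; ≥48 hr, 37 °C; CellTiter-Glo 30 min RT dark, luminescence read.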
An asterisk follows results filed as active; u = inconclusive; x = no result given; [ ] = remark or other dose. Calls come from the whole dose curve; as a rule, active = well fitted curve in the direction sought with a large enough effect; inconclusive = small, poorly fitted or top-dose-only effect, or another doubt; inactive = no such curve, though single readings can be large; an effect the other way counts as inactive or inconclusive. % is set by controls: 0 for no effect and ±100 for the full control effect; potency is the fitted concentration of half-maximal effect.

SMILES | PLK1 PBD block | TDP1 block | TDP1 cell CPT | VDR inhibitor | KAT2A inh | DT40 TDP1 no CPT
O=C(Nc1ccc(S(=O)(=O)NCc2ccco2)cc1)c1ccc(F)cc1 | -22.6% | 56.2µM* | u | 29.9% | -8.1% | u
C(=N\Nc1nc(Nc2ccccc2)nc(Nc2ccccc2)n1)/c1cccnc1 | -0.7% | 5.0% | 16.4µM* | 0.1% | -4.0% | 10.3µM*
O=c1[nH]c2cc3c(cc2cc1CN(Cc1cccs1)Cc1nnnn1Cc1ccco1)OCCO3 | u | -2.1% | 14.6µM* | u | -18.9% | 16.4µM*
Cc1cc(NC(=O)CSc2nc(C(C)C)nc3c2c(=O)n(C)c(=O)n3C)no1 | -4.7% | -2.1% | 16.4µM* | -24.7% | -3.9% | 16.4µM*
CS(=O)(=O)N1CCC(C(=O)Nc2cc(Cl)c(Cl)cc2Cl)CC1 | -10.7% | x | 30.9% | -3.0% | -1.9% | -20.0%
CCOC(=O)c1c(NC(=O)CSc2nc3nc(C)cc(C)n3n2)sc(CC)c1C | -16.2% | 4.7% | 11.6µM* | 17.7% | -1.3% | u
CCN1C(=O)[C@@H]2[C@@H](c3ccc(-c4ccc(Cl)c(Cl)c4)cc3)N3CCC[C@@]3(C(=O)OC)[C@@H]2C1=O | -14.5% | 7.3% | 8.2µM* | -11.7% | -10.2% | 7.31µM*
COC(=O)c1ccc(C(C(=O)NC2CCCCC2)N(C(=O)Cc2cccs2)C2CC2)cc1 (stereo not drawn) | 0.6% | 2.1% | 8.2µM* | 7.7% | 1.7% | 10.3µM*
CN1CCN(C(=O)c2cc3nc(-c4ccco4)cc(C(F)(F)F)n3n2)CC1 | -9.2% | 5.6% | 9.4% | -11.4% | -0.7% | -26.1%
CC1(C)c2[nH]c3ccccc3c2C[C@@H]2C(=O)N(Cc3ccccc3)C(=O)N21 | x | x | x | -9.2% | x | x
COc1ccc(-c2cc(C3C4C=CCCC4(C)C(=O)N3Cc3ccccc3)ccc2F)cc1 (stereo not drawn) | x | 3.8% | x | -12.8% | x | x
Cc1c(C(=O)N(Cc2ccco2)Cc2ccccc2Cl)oc2ccc(F)cc12 | x | 4.9% | u | 0.1% | -8.4% | 14.6µM*
O=C(Nc1ccc2oc(-c3cccnc3)nc2c1)c1ccc(-c2ccc(OC(F)(F)F)cc2)o1 | x | 0.4%[12.3 µM] | u | u | 4.2% | 20.6µM*
Cc1c(Cl)c([N+](=O)[O-])nn1CCCC(=O)Nc1cc(Oc2ccccc2)cc([N+](=O)[O-])c1 | -0.9% | 0.6% | 20.6µM* | -10.4% | -6.0% | u
CCOC(=O)C1=CCN(S(=O)(=O)c2ccccc2Cl)C1c1cccc(Br)c1 (stereo not drawn) | -1.7% | x | u | x | x | u
COC(=O)c1c(NC2=NS(=O)(=O)c3ccccc32)sc2c1CCC(C(C)(C)C)C2 (stereo not drawn) | -12.1% | x | 18.4µM* | 7.0% | x | 14.6µM*
CCCNC(=O)c1ccc(N2CCC3(CC2)CC(c2cccc(Br)c2)=NO3)c([N+](=O)[O-])c1 | -15.5% | x | 6.51µM* | 3.0% | -6.2% | 8.2µM*
C=C(C)Cn1c(SCC(=O)N/N=C/c2c(O)ccc3ccccc23)nc2ccccc2c1=O | 5.7% | 5.6% | 7.31µM* | -19.2% | -7.1% | 6.51µM*
CCN(CC)CCCN(C(=O)c1ccco1)c1nc(-c2ccc(C)cc2)cs1 | 6.7% | 1.2% | 18.4µM* | -3.5% | 3.6% | u
C/C(=N\NC(=S)NCc1ccccc1)c1ccc(C)o1 | -29.8% | 5.5% | u | -5.6% | -0.9% | 5.17µM*
CC(=O)c1ccc(Oc2cc(C)nc(NCc3ccccc3)n2)cc1 | 3.7% | 7.3% | 20.6µM* | -1.6% | 1.8% | 20.6µM*
CCOC(=O)C1(CCOc2ccccc2)CCN(Cc2ccc(COC)o2)CC1 | -6.8% | x | 7.31µM* | -11.3% | -7.4% | u
COc1ccc(NC(=O)c2c(C)noc2C(C)C)cc1S(=O)(=O)N1CCCCC1 | 12.2% | 1.8% | -14.6% | 4.1% | 0.4% | u
CC(C)C[C@H](NC(=O)C1CC(=O)N(c2ccc3c(c2)OCO3)C1)C(=O)NC1CCCCC1 (stereo partly drawn) | 0.6% | 0.3% | -2.1% | 1.3% | -2.9% | 14.4%
COc1cc(/C=C/C(=O)Nc2ccc(C(C)=O)cc2)cc(OC)c1OC | -25.4% | -5.8% | u | -20.0% | -10.3% | 20.6µM*
SMILES | PLK1 PBD block | TDP1 block | TDP1 cell CPT | VDR inhibitor | KAT2A inh | DT40 TDP1 no CPT
O=c1c(C(c2ccc(Br)cc2)c2c(O)nc3n(c2=O)CCS3)c(O)nc2n1CCS2 | 15µM* | x | 9.8% | u | -0.5% | 1.9%
CCOc1ccc(NC(=O)CCS(=O)(=O)c2ccc3c(c2)CCCN3C(C)=O)cc1 | -14.5% | -2.0% | -18.9% | -11.1% | -2.0% | -17.5%
CCOC(=O)c1c(-c2ccccc2)oc2ccc(OCC(=O)NNC(=O)CCC(=O)O)cc12 | -6.4% | x | 1.2% | -13.9% | 6.3% | -7.4%
CC(=O)N1CCc2cc(S(=O)(=O)NCCCN3CCCCC3)ccc21 | -4.9% | 0.7% | -1.8% | -19.4% | u | 22.4%
O=C1c2ccccc2C2N1CCCN2C(=O)c1sc2ccccc2c1Cl (stereo not drawn) | -14.6% | x | 18.4µM* | x | x | 16.4µM*
CCc1ccccc1N(C)C(=O)c1nn(-c2ccc(OC)cc2)c(=O)c2c1c1ccccc1n2C | x | 7.0% | u | -2.3% | -2.5% | u
O=[N+]([O-])c1ccc(OCCOCCOc2ccc([N+](=O)[O-])cc2)cc1 | -10.8% | x | 2.5% | -10.4% | -3.1% | -0.5%
COc1cc(OC)c(C#N)c(S(=O)(=O)Cc2ccccc2)c1 | -17.2% | -1.5% | -2.5% | 3.9% | 16.8% | -8.5%
COc1ccc(C(C)C)cc1S(=O)(=O)NCCc1c(C)[nH]c2ccc(C)cc12 | x | 13.6% | u | 4.6% | -20.9% | u
Cc1ccc(-n2c(O)c(C=NC3CCS(=O)(=O)C3)c3ccccc3c2=O)cc1C (stereo not drawn) | -8.5% | 6.1% | 10.3µM* | 8.0% | 0.3% | 18.4µM*
COc1ccc(C(=O)NCCc2nnc3ccc(SCC(=O)Nc4cc(C)on4)nn23)cc1 | -9.0% | 5.8% | -8.2% | -2.7% | -0.6% | -25.9%
Cn1nc(C(=O)N2CCN(c3ccccc3F)CC2)c2c1-c1ccccc1SC2 | x | 14.3% | u | -3.8% | -6.4% | u
Cc1cccc(N2CCN(C(=O)c3c(C)oc4ncnc(N5CCOCC5)c34)CC2)c1C | x | -2.1% | 0.2% | 6.0% | 12.4% | -21.5%
CCN1CCN(Cc2c(O)ccc3oc(C)c(C(=O)Nc4ccc(OC)c(Cl)c4)c23)CC1 | x | 7.4% | 23.1µM* | 21.7% | 2.4% | u
COc1cccc2sc(=NC(=O)CS(=O)(=O)c3ccccc3)n(C)c12 | -10.0% | x | u | x | x | 14.6µM*
CCOc1cc(CNCCc2ccc(S(N)(=O)=O)cc2)ccc1OCC(=O)NC(C)(C)C | -1.0% | 2.0% | u | 3.1% | x | u
